Pol iota inh = inhibitors of human DNA polymerase iota; Potency, µM (top dose mostly 115 µM), without a hit: at the top dose activity, negative = inhibition, hits mostly inhibitors; 1% of 390,000 active; Q9UNA4; Pol iota fluorescent replication assay, 10 min; AID 588590; also: potency is read from the fitted curve at half-maximal effect
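Pol iota at 10 nM preincubated 15 min with compounds at room temperature; reaction started with fluorescent substrate, 50 nM final. Fluorescence read kinetically at 0 and 10 min; buffer-only wells as negative control.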
Pol eta inh-1 = DNA polymerase eta (human) inhibition; 1.2% of 390,000 active; Potency, µM (doses to about 114 µM), inactives show at the highest dose activity change, negative = inhibition, usual class: inhibitors; recombinant Pol eta, fluorescent DNA replication assay; Q9Y253; also: potency is read from the fitted curve at half-maximal effect; % is scaled to controls: 0 for no effect and ±100 for the full control effect
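Pol eta at 10 nM preincubated with compounds 15 min at room temperature; reaction started with fluorescent substrate (50 nM final) and read kinetically at 0 and 10 min.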
L3MBTL1 block = L3MBTL1 (human) inhibition | Q9Y468 | AID 485360 | AlphaScreen L3MBTL1–H3K9me1 peptide binding | Potency, µM (series often up to 57.1 µM), for inactives: at the highest dose activity, negative = inhibition, actives largely listed as inhibitors | 0.66% of 230,000 active; also: potency is read from the fitted curve at half-maximal effect; % is scaled to controls: 0 for no effect and ±100 for the full control effect; nearly all actives have a fitted effect of over 60% in size
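Read-out is AlphaScreen signal from streptavidin donor and nickel chelate acceptor beads (10 ug/mL final each) bridging L3MBTL1 (50 nM) and biotinylated K9-monomethylated H3(1-15) peptide (75 nM), after 30 min compound exposure at room temperature.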
POLB inh = blocks human DNA polymerase beta activity; P06746; Pol beta primer extension/strand displacement, fluorescence kinetic; Potency, µM (highest dose often 114 µM), without a hit: top-dose activity change, negative = inhibition, actives largely listed as inhibitors; 1.3% of 340,000 active; also: potency is read from the fitted curve at half-maximal effect; % is scaled to controls: 0 for no effect and ±100 for the full control effect
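10 nM enzyme + cpd, 15 min RT; start with substrate 50 nM final; read 0 min and after 10 min RT. Corrected, normalized data; 4-parameter Hill curve fit.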
Pol kappa inh-1 = DNA polymerase kappa (human) inhibition; purified Pol kappa, fluorescent DNA synthesis assay, 10 min; 0.53% of 400,000 active; Potency, µM (doses to about 107 µM), for the others: at the top dose activity, negative = inhibition, most hits filed as inhibitors; Q9UBT6; also: potency is read from the fitted curve at half-maximal effect; % is scaled to controls: 0 for no effect and ±100 for the full control effect
Target sequence (Q9UBT6 whole entry, looked up): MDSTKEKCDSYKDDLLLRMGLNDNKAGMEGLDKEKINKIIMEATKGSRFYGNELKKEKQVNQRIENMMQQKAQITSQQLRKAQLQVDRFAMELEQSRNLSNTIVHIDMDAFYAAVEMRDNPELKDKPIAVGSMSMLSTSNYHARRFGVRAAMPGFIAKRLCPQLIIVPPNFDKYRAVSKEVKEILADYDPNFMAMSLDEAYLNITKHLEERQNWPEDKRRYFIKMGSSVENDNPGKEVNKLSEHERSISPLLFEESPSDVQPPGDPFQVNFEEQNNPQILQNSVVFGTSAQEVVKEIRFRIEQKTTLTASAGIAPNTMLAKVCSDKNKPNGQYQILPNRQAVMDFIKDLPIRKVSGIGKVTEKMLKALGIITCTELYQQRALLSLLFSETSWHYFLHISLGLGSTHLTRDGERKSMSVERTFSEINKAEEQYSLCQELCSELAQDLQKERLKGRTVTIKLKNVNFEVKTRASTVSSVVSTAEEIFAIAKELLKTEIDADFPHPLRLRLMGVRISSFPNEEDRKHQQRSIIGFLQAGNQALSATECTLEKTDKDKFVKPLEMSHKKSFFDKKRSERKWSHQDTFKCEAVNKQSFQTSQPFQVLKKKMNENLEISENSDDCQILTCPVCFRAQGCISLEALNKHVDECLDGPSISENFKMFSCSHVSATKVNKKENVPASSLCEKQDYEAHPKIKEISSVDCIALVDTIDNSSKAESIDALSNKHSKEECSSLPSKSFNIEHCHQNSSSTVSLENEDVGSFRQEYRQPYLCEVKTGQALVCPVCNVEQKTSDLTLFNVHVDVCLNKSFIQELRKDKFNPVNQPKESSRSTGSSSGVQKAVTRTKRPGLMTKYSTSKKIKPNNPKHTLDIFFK
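Fluorescent qHTS in 1536-well format: enzyme (10 nM) and compound sat 15 min at room temperature before 50 nM substrate (final) was added. Signal taken at 0 and 10 min; no-enzyme buffer wells were negative controls.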
GALK inh confirm = galactokinase (human) inhibition, confirmation; shares compounds with Pol eta inh-1; purified GALK, Kinase-Glo ATP depletion luminescence; Potency, µM (doses to about 115 µM), without a hit: at the highest dose activity, negative = inhibition, most hits filed as inhibitors; 70% of 150 active; AID 2015
GALK redox cs = counter-screen for GALK inhibitors: redox cycling H2O2 generation; shares compounds with Pol eta inh-1; Phenol red-HRP H2O2 redox cycling, absorbance 600 nm; Potency, µM (doses to about 115 µM), inactives show top-dose activity change, negative = H2O2 signal, usual class: inhibitors; 40% of 150 active; AID 2035
HEK293 tox = HEK-293 cytotoxicity, GALK inhibitor secondary; shares compounds with Pol eta inh-1; HEK-293 viability, ATP luminescence (CellTiter-Glo), 24/48 h; Potency, µM (titrated, usually from 46.1 µM), for inactives: top-dose activity change, negative = cytotoxicity, actives largely listed as inhibitors; 10% of 170 active; also: potency is read from the fitted curve at half-maximal effect; % is scaled to controls: 0 for no effect and ±100 for the full control effect
Pol kappa inh-2 = confirmation of human DNA polymerase kappa inhibitors | 76% of 920 active | shares compounds with Pol eta inh-1 | Potency, µM, hits mostly inhibitors | purified Pol-kappa, fluorescent strand-displacement substrate; also: potency is read from the fitted curve at half-maximal effect
Pol eta inh-2 = Pol eta (human) inhibition, cherry-pick confirmation. shares compounds with Pol eta inh-1. Pol eta primer extension, TAMRA/BHQ fluorescence, 10 min. Potency, µM, most hits filed as inhibitors. 64% of 2,600 active; also: potency is read from the fitted curve at half-maximal effect
Active calls of the source: *; ? = inconclusive; · = no result shown; [ ] = remark or other dose. This is a sample that favours compounds with a hit; in the whole collection about 2.4% have one here. Calls follow the shape of the dose curve; as a rule, active = well fitted curve in the direction sought with a large enough effect; inconclusive = small, poorly fitted or top-dose-only effect, or another doubt; inactive = no such curve, though single readings can be large; an effect the other way counts as inactive or inconclusive.

SMILES	Pol iota inh	Pol eta inh-1	L3MBTL1 block	POLB inh	Pol kappa inh-1	Pol eta inh-2	others
N#Cc1c(NC(=O)c2ccncc2)sc2c1CCC2	?	32µM*	?	14µM*	?	76*
O=C(CCCCCNC(=O)c1ccccc1)N/N=C/c1ccccc1O	237%	-6%	10%	41%	-6%	·
COc1ccc(Br)cc1/C=C/C(=O)NC(=S)Nc1ccc(Cl)c(C(=O)O)c1	17%	25µM*	·	12%	2%	·	Pol kappa inh-2=?
Cc1ccc(/C(N)=N/OC(=O)Cc2cccs2)cc1	1%	-7%	32%	10%	-4%	·
Cc1nc(Nc2nc(-c3ccccc3)cc(=O)[nH]2)nc2ccccc12	64%	?	·	·	-15%	?
O=C(Nc1cccc(-c2nc3cccnc3s2)c1)c1cccnc1Cl	17%	2%	·	2%	-3%	·
COc1ccc(-n2cc(-c3ccc4c(c3)OCO4)n(CC(=O)Nc3cccc(C)c3)c2=O)cc1	-7%	8%	·	0%	12%	·
CN1C(=O)C[C@H](C(=O)O)[C@@H]1c1cccnc1	·	·	·	·	-3%[60.1 µM]	·
COc1ccc(OC)c(CCNC(=O)c2cc3c(=O)n(C)c4ccccc4c3n2C)c1	13%	-18%	·	-2%	-12%	·
Nc1ccc(-c2c3ccc(=O)cc-3oc3cc(O)ccc23)cc1C(=O)O	25µM*	20µM*	·	45µM*	79µM*	30*	Pol kappa inh-2=15*
COc1ccc(C(c2c(C)[nH][nH]c2=O)c2c(C)[nH][nH]c2=O)cc1Br	?	-12%	-6%	14%	-4%	·
CC(C(=O)c1ccccc1)[n+]1cccc(Cl)c1 (configuration not stated)	8%	·	·	·	-8%	·
CCOc1ccccc1OCC(=O)NCc1ccco1	20µM*	79µM*	?	28µM*	?	?
Cc1ccc(NC(=O)N/C=C/c2ccco2)cc1C	40µM*	28µM*	-25%	25µM*	79µM*	?
Oc1c(Br)cc(Br)c(/C=N/n2c(-c3ccccc3)n[nH]c2=S)c1Br	28µM*	35µM*	-20%	?	?	?	Pol kappa inh-2=?
CCC(=O)N1CCc2cc(S(=O)(=O)NC(C(=O)NCc3ccccc3Cl)C(C)C)ccc21 (configuration not stated)	1%	9%	·	23%	6%	·
CC(=O)Nc1ccc(-n2cc3c(c2-c2ccc(C)cc2)c(=O)n(C)c(=O)n3C)cc1	-3%	1%	·	5%	-22%	·
O=C1Nc2ccccc2Oc2cc(Oc3ccccc3)ccc21	79µM*	·	?	-42%	?	?
Cc1ccc(C(=O)O)cc1-n1c(C)cc(C=O)c1C	28µM*	20µM*	?	18µM*	?	60*
Oc1ccccc1-c1csc(-c2ccccc2)n1	-14%	-15%	·	25%	-10%	·
CSc1cccc(NC(=O)C2CCN(S(=O)(=O)c3ccc4[nH]c(=O)ccc4c3)CC2)c1	16%	-19%	·	10%	-7%[60.1 µM]	·
O=[N+]([O-])c1ccc2c([N+](=O)[O-])ccc3c2c1CC3	·	14µM*	·	·	·	76*
O=c1c(Br)ccc(Br)cc1Br	7.1µM*	28µM*	·	·	-6%	?
CC(C(=O)NC1C(=O)N2C(C(=O)O)=C(CSc3nnnn3C)CSC12)n1cc(Br)cn1 (configuration not stated)	?	32µM*	·	18µM*	?	?
Cc1c(N2C(=O)/C(=C\c3ccccc3O)SC2=S)c(=O)n(-c2ccccc2)n1C	?	-10%	-9%	0%	-1%	·
SMILES	Pol iota inh	Pol eta inh-1	L3MBTL1 block	POLB inh	Pol kappa inh-1	Pol eta inh-2	others
COc1ccc(-c2ccc3c(N)c(C(=O)c4ccc(OC)c(OC)c4)sc3n2)cc1	-10%	?	·	0%	-15%	·
O=c1c2c(nc3c(-c4ccccc4)c[nH]n13)CCC2	?	4%	0%	-1%	-17%	·
Cc1noc(NS(=O)(=O)c2ccc(NC(=O)c3ccc(Br)cc3)cc2)c1C	-7%	·	·	0%	?	·	Pol kappa inh-2=8.4*
CCSC(=O)N1CCN(/[N+]([O-])=N/Oc2ccc([N+](=O)[O-])cc2[N+](=O)[O-])CC1	?	·	·	·	1%	·
COc1ccc(NC(=O)c2ccco2)cc1NC(=O)c1cc(Cl)ccc1OC	-17%	89µM*	·	?	-1%	·	Pol kappa inh-2=42*
O=C1/C(=C/c2ccncc2)CCC/C1=C\c1ccncc1	10µM*	45µM*	·	-2%	-18%	?
CC(C)c1ccc(NS(=O)(=O)c2ccc3[nH]cc(C(=O)NC4CCCCC4)c(=O)c3c2)cc1	?	35µM*	·	25µM*	?	76*	Pol kappa inh-2=19*
O=C(O)CN1C(=O)/C(=C\c2cccc(OCc3ccc(Cl)cc3Cl)c2)SC1=S	?	79µM*	-14%	0%	-9%	?	Pol kappa inh-2=47*
CC1(C)N=C(Nc2nc3ccccc3o2)NC2=C1C(=O)CCC2	·	·	·	·	·	·	HEK293 tox=-27%
COc1ccc(Cn2ccc3nc(C)c(C(=O)NCc4ccc(OC)cc4OC)cc3c2=O)cc1	23%	-16%	·	17%	6%	·
CCOC(=O)c1c(C)[nH]c(C)c1S(=O)(=O)N1CCCC(C(=O)NCc2cccc(OC)c2)C1 (configuration not stated)	26%	-17%	·	-2%	4%	·
COc1cc(NS(=O)(=O)c2ccc(NC(=S)NC(=O)c3sc4cc(F)ccc4c3Cl)cc2)nc(OC)n1	?	45µM*	9%	32%	1%	43*
Cc1c(C(=O)N2CCCC2)sc(NC(=O)c2ccc(Cl)cc2)c1C#N	0%	5%	40%	59%	2%	·	GALK inh confirm=?;GALK redox cs=-1%;HEK293 tox=-16%
O=C(CN1C(=O)NC2(CCCCC2)C1=O)Nc1cccc(Cl)c1Cl	20%	-20%	2%	·	-1%	·

Source: PubChem BioAssay (National Center for Advancing Translational Sciences (NCATS))
